Test results reported in PubChem BioAssay (EPA / NIEHS).
Inconclusive results are not listed. Activity calls are given as the source filed them. The calls were made as follows: active = hit-call score of the fitted dose curve at least 0.9, where 1 is the maximum; inconclusive = response in the unintended direction; inactive = score below 0.9.

What follows are compounds tested against human Rho Associated Coiled-coil Containing Protein Kinase 1 (ROCK1), ROCK1 (gene 6093) (UniProt Q13464) (assay: NVS_ENZ_hROCK1: NovaScreen (NVS) Enzymatic Assay for human Rho Associated Coiled-coil Containing Protein Kinase 1 (ROCK1) (AID 2283214)).
Chain of human Rho Associated Coiled-coil Containing Protein Kinase 1 (ROCK1), ROCK1 (gene 6093) (Q13464 whole entry, looked up): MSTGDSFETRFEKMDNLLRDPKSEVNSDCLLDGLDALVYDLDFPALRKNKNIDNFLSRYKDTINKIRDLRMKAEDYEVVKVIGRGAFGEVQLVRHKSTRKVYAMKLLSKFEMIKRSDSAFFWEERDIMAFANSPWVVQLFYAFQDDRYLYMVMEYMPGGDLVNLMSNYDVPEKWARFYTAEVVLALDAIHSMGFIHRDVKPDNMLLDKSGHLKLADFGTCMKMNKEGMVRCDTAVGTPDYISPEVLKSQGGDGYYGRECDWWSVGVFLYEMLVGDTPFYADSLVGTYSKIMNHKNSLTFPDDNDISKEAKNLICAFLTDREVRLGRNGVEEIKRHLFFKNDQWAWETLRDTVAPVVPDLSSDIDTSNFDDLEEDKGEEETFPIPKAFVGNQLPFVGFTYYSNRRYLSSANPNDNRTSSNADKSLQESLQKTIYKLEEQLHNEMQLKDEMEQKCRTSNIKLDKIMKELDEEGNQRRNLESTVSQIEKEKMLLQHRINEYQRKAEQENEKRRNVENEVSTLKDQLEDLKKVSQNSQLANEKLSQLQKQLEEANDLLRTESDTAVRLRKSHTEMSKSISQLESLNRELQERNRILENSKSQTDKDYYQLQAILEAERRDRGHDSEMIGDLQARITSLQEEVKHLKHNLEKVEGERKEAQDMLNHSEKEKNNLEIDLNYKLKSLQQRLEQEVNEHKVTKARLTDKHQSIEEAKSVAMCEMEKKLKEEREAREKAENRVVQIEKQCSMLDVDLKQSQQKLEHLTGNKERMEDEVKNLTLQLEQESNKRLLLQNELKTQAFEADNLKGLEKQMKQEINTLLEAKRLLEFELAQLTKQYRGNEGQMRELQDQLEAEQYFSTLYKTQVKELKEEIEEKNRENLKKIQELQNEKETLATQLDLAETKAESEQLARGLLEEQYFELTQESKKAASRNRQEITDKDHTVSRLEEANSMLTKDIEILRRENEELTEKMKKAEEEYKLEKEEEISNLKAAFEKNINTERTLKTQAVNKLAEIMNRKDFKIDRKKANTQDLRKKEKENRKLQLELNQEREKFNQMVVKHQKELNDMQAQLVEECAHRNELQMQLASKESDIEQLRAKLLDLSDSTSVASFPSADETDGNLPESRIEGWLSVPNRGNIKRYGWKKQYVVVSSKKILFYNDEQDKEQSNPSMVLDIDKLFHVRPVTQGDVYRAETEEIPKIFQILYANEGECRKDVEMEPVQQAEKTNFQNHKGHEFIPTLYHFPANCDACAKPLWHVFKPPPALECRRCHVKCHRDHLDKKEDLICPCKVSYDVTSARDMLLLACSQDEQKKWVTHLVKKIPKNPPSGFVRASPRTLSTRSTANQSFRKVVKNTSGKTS
In short: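 Cell-free recombinant human ROCK1 activity assay; fluorescent substrate and product separated by electrophoretic mobility shift, read 1 h after dosing. Screened in duplicate at 25 uM; loss of signal versus DMSO baseline scored as inhibition.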

**Q.** For `CCCCCCCCOC(=O)c1ccc(C(=O)OCCCCCCCC)c(C(=O)OCCCCCCCC)c1`, which outcome is on record?
**A.** inactive

**Q.** Which outcome does the source give for `CCCCCCCCCCCCCN1CC(C)OC(C)C1` (configuration not stated) here?
**A.** inactive

**Q.** How did the outcome turn out when `ClC1=C(Cl)C2(Cl)C3C(Cl)C=CC3C1(Cl)C2(Cl)Cl` (configuration not stated) was run?
**A.** inactive

**Q.** With `CS(=O)(=O)NC(=O)c1cc(Oc2ccc(C(F)(F)F)cc2Cl)ccc1[N+](=O)[O-]` as the compound, how does the outcome read?
**A.** inactive

**Q.** With `CCC12COCN1COC2` as the compound, how does the outcome read?
**A.** inactive

What follows are compounds tested against human Protein Tyrosine Phosphatase Receptor Type M (PTPRM), PTPRM (gene 5797) (UniProt P28827) (assay: NVS_ENZ_hPTPRM: NovaScreen (NVS) Enzymatic Assay for human Protein Tyrosine Phosphatase Receptor Type M (PTPRM) (AID 2283215)).
Chain of human Protein Tyrosine Phosphatase Receptor Type M (PTPRM), PTPRM (gene 5797) (P28827 whole entry, looked up): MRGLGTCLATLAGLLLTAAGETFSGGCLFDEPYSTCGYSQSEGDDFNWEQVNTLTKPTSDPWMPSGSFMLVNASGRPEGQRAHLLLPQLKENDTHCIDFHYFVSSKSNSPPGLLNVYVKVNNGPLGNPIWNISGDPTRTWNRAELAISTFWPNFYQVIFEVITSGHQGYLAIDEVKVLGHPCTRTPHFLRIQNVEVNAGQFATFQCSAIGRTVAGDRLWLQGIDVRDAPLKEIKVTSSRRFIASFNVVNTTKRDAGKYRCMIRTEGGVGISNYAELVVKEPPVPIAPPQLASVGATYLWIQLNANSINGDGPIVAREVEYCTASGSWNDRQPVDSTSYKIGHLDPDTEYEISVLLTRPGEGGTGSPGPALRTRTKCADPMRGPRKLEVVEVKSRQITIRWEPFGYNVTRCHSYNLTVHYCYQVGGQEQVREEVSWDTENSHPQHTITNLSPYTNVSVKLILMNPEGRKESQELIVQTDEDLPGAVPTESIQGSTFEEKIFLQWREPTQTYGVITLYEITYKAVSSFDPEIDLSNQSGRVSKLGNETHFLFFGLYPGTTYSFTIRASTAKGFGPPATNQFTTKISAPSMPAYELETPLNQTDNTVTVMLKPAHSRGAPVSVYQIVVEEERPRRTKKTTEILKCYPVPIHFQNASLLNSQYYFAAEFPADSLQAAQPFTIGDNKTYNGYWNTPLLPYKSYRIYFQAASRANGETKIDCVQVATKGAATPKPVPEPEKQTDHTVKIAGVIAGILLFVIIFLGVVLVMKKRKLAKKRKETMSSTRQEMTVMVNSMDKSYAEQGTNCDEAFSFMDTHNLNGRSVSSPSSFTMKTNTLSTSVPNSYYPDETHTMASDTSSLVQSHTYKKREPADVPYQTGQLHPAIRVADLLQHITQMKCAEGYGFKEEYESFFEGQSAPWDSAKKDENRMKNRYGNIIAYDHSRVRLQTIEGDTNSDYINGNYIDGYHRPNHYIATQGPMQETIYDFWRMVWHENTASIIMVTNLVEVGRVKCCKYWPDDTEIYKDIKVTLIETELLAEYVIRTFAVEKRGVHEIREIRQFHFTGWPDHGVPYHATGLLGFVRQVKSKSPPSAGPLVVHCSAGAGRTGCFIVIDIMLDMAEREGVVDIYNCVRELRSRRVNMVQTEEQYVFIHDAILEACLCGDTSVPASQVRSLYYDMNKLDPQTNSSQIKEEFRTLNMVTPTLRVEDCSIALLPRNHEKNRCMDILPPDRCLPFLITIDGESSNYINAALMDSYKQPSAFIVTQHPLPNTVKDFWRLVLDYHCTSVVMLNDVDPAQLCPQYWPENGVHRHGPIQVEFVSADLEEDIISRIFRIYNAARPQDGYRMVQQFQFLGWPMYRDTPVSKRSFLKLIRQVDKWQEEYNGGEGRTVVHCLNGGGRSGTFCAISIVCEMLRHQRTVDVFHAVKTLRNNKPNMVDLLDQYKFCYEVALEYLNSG
In short: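 Cell-free recombinant PTPRM with fluorogenic substrate; product separated from substrate by electrophoretic mobility shift and read by fluorescence, 1.33 h after dosing. Primary screen single concentration (25 uM) in duplicate; actives retested in concentration series; loss of signal versus DMSO.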

**Q.** For `O=C(Oc1ccc(Br)cc1)N1CCN2CCC1CC2`, which outcome is on record?
**A.** inactive

**Q.** With `O=C(O)C1C2CCC(O2)C1C(=O)O` (configuration not stated) as the compound, how does the outcome read?
**A.** inactive

**Q.** For `CCCSC(=O)N(CCC)CCC`, which outcome is on record?
**A.** inactive

What follows are compounds tested against human Sirtuin 1 (SIRT1), SIRT1 (gene 23411) (UniProt Q96EB6) (assay: NVS_ENZ_hSIRT1: NovaScreen (NVS) Enzymatic Assay for human Sirtuin 1 (SIRT1) (AID 2283219)).
Chain of human Sirtuin 1 (SIRT1), SIRT1 (gene 23411) (Q96EB6 whole entry, looked up): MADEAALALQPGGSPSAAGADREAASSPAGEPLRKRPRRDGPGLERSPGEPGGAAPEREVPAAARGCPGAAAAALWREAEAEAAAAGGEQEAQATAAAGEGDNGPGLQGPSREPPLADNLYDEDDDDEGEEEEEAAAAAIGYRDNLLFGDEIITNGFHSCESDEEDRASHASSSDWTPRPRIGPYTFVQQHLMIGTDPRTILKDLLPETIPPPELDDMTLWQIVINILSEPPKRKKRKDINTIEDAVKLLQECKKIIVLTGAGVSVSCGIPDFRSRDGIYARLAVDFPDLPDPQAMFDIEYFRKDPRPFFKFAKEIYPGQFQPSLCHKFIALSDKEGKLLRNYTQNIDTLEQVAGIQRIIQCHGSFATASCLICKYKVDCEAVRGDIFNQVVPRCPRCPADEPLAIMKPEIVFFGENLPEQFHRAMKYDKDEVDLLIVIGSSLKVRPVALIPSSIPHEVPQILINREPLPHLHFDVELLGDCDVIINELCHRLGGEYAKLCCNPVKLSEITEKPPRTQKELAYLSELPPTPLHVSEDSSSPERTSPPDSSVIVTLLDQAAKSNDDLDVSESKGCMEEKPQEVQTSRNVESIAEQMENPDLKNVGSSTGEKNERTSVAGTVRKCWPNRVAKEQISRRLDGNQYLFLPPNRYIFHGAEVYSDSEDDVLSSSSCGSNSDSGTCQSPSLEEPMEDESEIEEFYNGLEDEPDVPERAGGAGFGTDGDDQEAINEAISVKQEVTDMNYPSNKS
In short: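 Cell-free recombinant SIRT1 with a fluorescent substrate; substrate and product separated by electrophoretic mobility shift and read by fluorescence intensity, 1 h after dosing. Primary screen at 25 uM in duplicate; hits re-run in concentration-response up to 50 uM, relative to DMSO.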

**Q.** For `CCC[CH2][Sn]([Cl])([CH2]CCC)[CH2]CCC`, which AC50 is on record?
**A.** 7.38 µM (active)

**Q.** With `Cc1ccc(N)c(N)c1` as the compound, how does the outcome read?
**A.** inactive

**Q.** For `Clc1ccc(Cl)c(Cl)c1`, which outcome is on record?
**A.** inactive

These compounds were tested against human Sirtuin 3 (SIRT3), SIRT3 (gene 23410) (UniProt Q9NTG7) (assay: NVS_ENZ_hSIRT3: NovaScreen (NVS) Enzymatic Assay for human Sirtuin 3 (SIRT3) (AID 2283222)).
Chain of human Sirtuin 3 (SIRT3), SIRT3 (gene 23410) (Q9NTG7 whole entry, looked up): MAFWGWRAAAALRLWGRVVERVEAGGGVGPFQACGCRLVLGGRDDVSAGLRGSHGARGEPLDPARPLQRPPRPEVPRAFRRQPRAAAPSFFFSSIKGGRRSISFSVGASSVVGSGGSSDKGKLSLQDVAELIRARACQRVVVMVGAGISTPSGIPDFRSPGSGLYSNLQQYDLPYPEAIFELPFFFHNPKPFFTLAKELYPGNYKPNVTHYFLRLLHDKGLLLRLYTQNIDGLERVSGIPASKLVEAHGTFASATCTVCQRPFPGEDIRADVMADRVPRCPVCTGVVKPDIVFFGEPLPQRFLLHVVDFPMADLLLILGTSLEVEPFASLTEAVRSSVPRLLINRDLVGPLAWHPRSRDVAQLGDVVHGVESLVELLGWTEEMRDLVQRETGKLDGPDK
In short: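 Cell-free enzyme assay with recombinant protein and fluorescent substrate, product separated by electrophoretic mobility shift; read 1 hour after dosing. Screened in duplicate at 25 uM, then singleton concentration-response up to 50 uM; loss of signal versus DMSO.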

**Q.** `ClCCOCCCl` was tested. Which outcome did it give?
**A.** inactive

**Q.** For `CCCCC(CC)COC(=O)c1ccc(C(=O)OCC(CC)CCCC)c(C(=O)OCC(CC)CCCC)c1` (configuration not stated), which outcome is on record?
**A.** inactive

**Q.** `O=C(Oc1ccc(Br)cc1)N1CCN2CCC1CC2` was tested. Which outcome did it give?
**A.** inactive

Each compound was assayed against human SRC Proto-Oncogene, Non-receptor Tyrosine Kinase (SRC), SRC (gene 6714) (UniProt P12931) (assay: NVS_ENZ_hSRC: NovaScreen (NVS) Enzymatic Assay for human SRC Proto-Oncogene, Non-receptor Tyrosine Kinase (SRC) (AID 2283223)).
Chain of human SRC Proto-Oncogene, Non-receptor Tyrosine Kinase (SRC), SRC (gene 6714) (P12931 whole entry, looked up): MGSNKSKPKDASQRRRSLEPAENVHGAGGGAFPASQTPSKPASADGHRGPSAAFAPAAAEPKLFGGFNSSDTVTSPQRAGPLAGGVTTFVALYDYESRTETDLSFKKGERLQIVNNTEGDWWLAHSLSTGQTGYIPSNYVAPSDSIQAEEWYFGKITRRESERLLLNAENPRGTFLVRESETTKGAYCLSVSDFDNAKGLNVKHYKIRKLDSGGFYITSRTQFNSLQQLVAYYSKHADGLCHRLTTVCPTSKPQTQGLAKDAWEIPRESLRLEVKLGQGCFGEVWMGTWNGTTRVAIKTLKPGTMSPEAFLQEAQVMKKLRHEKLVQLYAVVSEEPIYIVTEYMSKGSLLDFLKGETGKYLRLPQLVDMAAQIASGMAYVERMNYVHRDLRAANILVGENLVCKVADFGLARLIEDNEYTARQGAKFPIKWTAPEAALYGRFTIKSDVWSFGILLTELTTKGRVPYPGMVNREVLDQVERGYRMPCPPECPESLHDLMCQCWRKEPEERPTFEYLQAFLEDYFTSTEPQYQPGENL
In short: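 Cell-free kinase activity assay with fluorescent substrate, product separated by electrophoretic mobility shift, read 1 h after dosing. Duplicate single point at 25 uM, then concentration-response up to 50 uM; loss of signal versus DMSO.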

**Q.** For `ClCCOCCCl`, which outcome is on record?
**A.** inactive

**Q.** For `CC(C)(C)C(O)(CCc1ccc(Cl)cc1)Cn1cncn1` (configuration not stated), which outcome is on record?
**A.** inactive

**Q.** With `Cc1ccc(N)c(N)c1` as the compound, how does the outcome read?
**A.** inactive

The compounds below were run against human Tyrosine Protein Kinase Receptor Tie-2 (Tie2), TEK (gene 7010) (UniProt Q02763) (assay: NVS_ENZ_hTie2: NovaScreen (NVS) Enzymatic Assay for human Tyrosine Protein Kinase Receptor Tie-2 (Tie2) (AID 2283225)).
In short: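 Recombinant human Tie2 kinase activity was read cell-free by fluorescence with electrophoretic mobility shift, 1 hour after dosing. The screen used 25 uM in duplicate, then concentration-response up to 50 uM. Signal loss was scored against DMSO.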

**Q.** Which outcome does the source give for `CCCCC(CC)COC(=O)c1ccc(C(=O)OCC(CC)CCCC)c(C(=O)OCC(CC)CCCC)c1` (configuration not stated) here?
**A.** inactive

**Q.** `CC(C)(C)C(O)(CCc1ccc(Cl)cc1)Cn1cncn1` (configuration not stated) was tested. Which outcome did it give?
**A.** inactive

**Q.** `O=C(Oc1ccc(Br)cc1)N1CCN2CCC1CC2` was tested. Which outcome did it give?
**A.** inactive

Each compound was assayed against rabbit Imidazoline 2 Central (I2C), CKB (gene 100009085) (UniProt P00567) (assay: NVS_ENZ_rabI2C: NovaScreen (NVS) Enzymatic Assay for rabbit Imidazoline 2 Central (I2C) (AID 2283228)).
Chain of rabbit Imidazoline 2 Central (I2C), CKB (gene 100009085) (P00567 whole entry, looked up): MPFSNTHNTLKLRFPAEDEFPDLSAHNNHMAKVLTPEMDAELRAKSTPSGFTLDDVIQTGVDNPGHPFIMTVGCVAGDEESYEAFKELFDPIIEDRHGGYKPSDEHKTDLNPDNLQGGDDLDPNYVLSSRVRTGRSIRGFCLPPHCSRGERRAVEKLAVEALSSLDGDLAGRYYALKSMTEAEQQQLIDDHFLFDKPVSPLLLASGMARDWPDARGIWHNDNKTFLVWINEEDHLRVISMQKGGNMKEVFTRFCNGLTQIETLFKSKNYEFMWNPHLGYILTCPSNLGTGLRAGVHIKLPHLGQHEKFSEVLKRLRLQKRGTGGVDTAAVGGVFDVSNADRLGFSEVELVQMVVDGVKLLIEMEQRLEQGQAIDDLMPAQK
In short: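 Rabbit brain membranes, cell-free; readout by filter-based scintillation counting 1.5 hours after dosing, loss of signal vs DMSO. Initial duplicate test at 25 uM, then concentration-response with 50 uM top concentration.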

**Q.** For `CC(C)(O)c1cnn2c(-c3ccc(F)c(-c4c(F)cccc4C#N)c3)cnc2n1`, which AC50 is on record?
**A.** 0.362 µM (active)

**Q.** How did the outcome turn out when `Cc1ccc(N)c(N)c1` was run?
**A.** inactive

**Q.** With `Nc1ccc([N+](=O)[O-])cc1` as the compound, how does the outcome read?
**A.** inactive

**Q.** For `CN(C)C(=O)Nc1ccc(Cl)cc1`, which outcome is on record?
**A.** inactive

**Q.** How did the AC50 turn out when `CCOC(=O)[C@]1(c2ccccc2)Oc2ccccc2[C@@H]1N` was run?
**A.** 4.37 µM (active)

**Q.** How did the outcome turn out when `O=C(N[C@H](c1ccccc1)[C@@H]1CN2CCC1CC2)c1c(Cl)ccc(C(F)(F)F)c1Cl` was run?
**A.** inactive

**Q.** Which outcome does the source give for `Nc1ccc(N=Nc2ccccc2)cc1` here?
**A.** inactive
